Our source for the composite z-score and z-score values is PubChem BioAssay.

Active and inactive are the calls of the source. Unless noted, how the calls were made is not given here.

For experiment [1], the system named is XIP peptide (Xip251-270) binding. The experiment is described as follows: XIP fragment 251-270 binding compounds – biochemical, small-molecule microarray, fluorescence 635/667 nm, 0.1 µg/mL protein, primary screen (AID 1182). Conditions: fluorescent protein binding, 635 nm, higher = more signal, called active from +8 up or from −8 down.
Another experiment has as its system XIP peptide (Xip251-270). The experiment is described as follows: compounds binding XIP fragment 251-270 – biochemical, small-molecule microarray, fluorescence 635/667 nm, 0.5 µg/mL protein, primary screen (AID 1183). The note with it: fluorescence 635 nm, higher = more signal.
Experiment [2] in a line: blood-stage malaria parasite viability loss – strain 3D7, DAPI fluorescence, 100 nL, primary screen (AID 1184).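 Further: parasites grown inside human red blood cells in medium with human serum.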 The note with it: P. falciparum 3D7 growth, 3 d, higher = more signal.
Experiment [3] concerns the target Homeobox protein Hox-A13 (Mus musculus) (UniProt Q62424). Description: disruptors of Hoxa13 oligonucleotide interaction – biochemical, fluorescence polarization, labeled oligonucleotide, primary screen (AID 1185). Conditions: Hoxa13:DNA binding, 15 min, higher = more signal, called active from +8 up or from −8 down.
Experiment [4] can be described thus: blockers of DNA damage checkpoint Chk1 activation – imaging, HeLa, hydroxyurea, phospho-Chk1 antibody, percent positive cells, primary screen (AID 1186). The note with it: hydroxyurea-induced phospho-Chk1 immunofluorescence imaging, higher = more signal.
Experiment [5] in a line: blockers of DNA damage checkpoint Chk1 activation – imaging, HeLa, hydroxyurea, phospho-Chk1 nuclear intensity, primary screen (AID 1187). Conditions: hydroxyurea-induced phospho-Chk1 immunofluorescence imaging, higher = more signal.

Sequence of Homeobox protein Hox-A13 (Mus musculus) (Q62424 whole entry, looked up): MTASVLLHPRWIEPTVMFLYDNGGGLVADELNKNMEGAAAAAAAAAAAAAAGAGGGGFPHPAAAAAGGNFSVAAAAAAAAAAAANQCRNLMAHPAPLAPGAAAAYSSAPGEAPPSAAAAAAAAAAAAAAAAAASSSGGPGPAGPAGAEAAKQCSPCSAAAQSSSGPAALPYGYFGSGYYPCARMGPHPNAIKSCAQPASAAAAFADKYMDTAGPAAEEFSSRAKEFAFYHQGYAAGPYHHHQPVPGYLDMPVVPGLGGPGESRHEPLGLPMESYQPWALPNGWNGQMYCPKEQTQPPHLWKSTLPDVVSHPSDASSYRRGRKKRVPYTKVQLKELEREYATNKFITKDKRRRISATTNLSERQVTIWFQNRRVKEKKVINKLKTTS

On to `CC(C)OC(=O)C=C1C[C@@H](c2ccc(C(F)(F)F)cc2)O[C@@H](c2ccc(C(F)(F)F)cc2)O1`, for which the composite z-score is 0.416 (inactive) in experiment [1] and 0.567 in the experiment with XIP peptide (Xip251-270). Further, the z-score in experiment [2] is -0.266; in experiment [3], -3.22 (inactive); in experiment [4] it was -0.272 (inactive); in experiment [5], 0.0075 (inactive).
With `C#CCN([C@@H](Cc1ccc(O)cc1)C(=O)OC)[C@@H](/C=C/C1CC1)[C@H](O)Cc1ccccc1`, the composite z-score is -0.297 (inactive) in experiment [1] and -0.331 in the experiment with XIP peptide (Xip251-270). Moreover, the z-score in experiment [2] is 0.501; in experiment [3], -7.49 (inactive); in experiment [4] it was -0.453 (inactive); in experiment [5] it was -0.368 (inactive).
As to `CCCC[C@@H](O)C1=C(COc2ccccc2)C[C@H]2C(=O)N(C)C(=O)[C@H]2[C@H]1CO`, the composite z-score is -0.35 (inactive) in experiment [1] and -0.442 in the experiment on XIP peptide (Xip251-270). The z-score is -0.764 in experiment [2], -3.48 (inactive) in experiment [3], -1.66 (inactive) in experiment [4] and -1.41 (inactive) in experiment [5].
Regarding `CCOC(=O)c1ccc(NC(=O)O[C@H]2[C@H](OC(=O)Nc3ccc4c(c3)OCO4)[C@H](OC(=O)Nc3ccc4c(c3)OCO4)[C@@H](OC)O[C@@H]2CO)cc1`, the results for the composite z-score (in experiment [1]; with XIP peptide (Xip251-270)) were 1.4 (inactive) and 0.863, respectively. The z-score in experiment [2] is -2.28; in experiment [3] it was -6.83 (inactive); in experiment [4] it was -0.306 (inactive); in experiment [5], 0.101 (inactive).
For `C=CCC(OC(C)=O)[C@@H]1[C@@H](N(Cc2ccc(-c3cccc(C(F)(F)F)c3)o2)C(=O)c2ccc(-c3ccccc3)cc2)c2cc(OCCCO)ccc2N1C(=O)c1ccc2ccccc2n1` (stereo partly specified), the composite z-score in experiment [1] was -0.211 (inactive); with XIP peptide (Xip251-270), -0.102. The z-score was -0.746 in experiment [2], -1.33 (inactive) in experiment [3], 0.768 (inactive) in experiment [4] and 0.615 (inactive) in experiment [5].
Turning to `[N-]=[N+]=Nc1ccccc1C[C@]1(C(=O)N2CCOCC2)N=C(c2ccc(OCCCO)cc2)O[C@H]1c1ccccc1`, the composite z-score in experiment [1] was 0.511 (inactive); in the experiment with XIP peptide (Xip251-270), 0.748. For the same compound, the z-score in experiment [2] is -2.03; in experiment [3], -5.32 (inactive); in experiment [4] it was -0.47 (inactive); in experiment [5] it was -0.106 (inactive).
As to `Cn1cccc1C(O)C1C=CC2C(=O)NC(=O)C2N1Nc1ccc(Cl)cc1Cl` (stereo unspecified), the composite z-score was 0.789 (inactive) in experiment [1] and 0.768 with XIP peptide (Xip251-270). Also, the z-score was -0.152 in experiment [2], -3.92 (inactive) in experiment [3], 0.702 (inactive) in experiment [4] and 0.532 (inactive) in experiment [5].
Turning to `COc1ccc([Si](C)(C)[C@H]2[C@H](CC(=O)N(CCO)Cc3ccccc3)O[C@@]3(C(=O)N(Cc4cccc(N5CCOC5=O)c4)c4ccccc43)[C@@H]2C)cc1`, the results for the composite z-score (in experiment [1]; with XIP peptide (Xip251-270)) were 0.114 (inactive) and 0.77, respectively. Besides, the z-score was -2.69 in experiment [2], -2.33 (inactive) in experiment [3], -0.178 (inactive) in experiment [4] and -0.157 (inactive) in experiment [5].
Regarding `C=C(/C(=C/C[C@@H](OC(C)=O)c1cccc(OCCO)c1)c1cc(C(=O)OC)ccc1OC)C(C)C`, the composite z-score in experiment [1] is -0.139 (inactive); with XIP peptide (Xip251-270), 0.567. The z-score in experiment [2] was -3.06; in experiment [3] it was -5.59 (inactive); in experiment [4], -0.541 (inactive); in experiment [5], -0.42 (inactive).
Consider `COc1ccc([Si](C)(C)[C@@H]2[C@@H](CCn3cc([C@H](O)c4ccccc4)nn3)O[C@]3(C(=O)N(Cc4ccc(N5CCC5=O)cc4)c4ccccc43)[C@H]2C)cc1`, for which the composite z-score in experiment [1] is -0.325 (inactive); in the experiment with XIP peptide (Xip251-270), 0.641. Besides, the z-score in experiment [2] is -2.47; in experiment [3] it was -2.32 (inactive); in experiment [4], -0.169 (inactive); in experiment [5] it was 0.663 (inactive).
As for `CC(C)(C)N1CC=CC23O[C@@H]4C=CCCOC(=O)C4[C@H]2C(=O)N(CCO)[C@@H]3C1=O` (stereo partly specified), the values for the composite z-score (in experiment [1]; in the experiment on XIP peptide (Xip251-270)) were -0.692 (inactive) and -0.421, respectively. For the same compound, the z-score was -0.175 in experiment [2], -4.92 (inactive) in experiment [3], 0.0024 (inactive) in experiment [4] and -0.528 (inactive) in experiment [5].
As to `CC(c1ccccc1)C(O)C1C=CC2C(=O)N(c3ccccc3)C(=O)C2N1Nc1ccc([N+](=O)[O-])cc1` (stereo unspecified), the composite z-score in experiment [1] was 0.725 (inactive); with XIP peptide (Xip251-270), 0.837. Further, the z-score is -0.917 in experiment [2], -3.22 (inactive) in experiment [3], 0.433 (inactive) in experiment [4] and 0.104 (inactive) in experiment [5].
In the case of `COC(=O)[C@@]1(Cc2ccc(F)cc2)[C@H]2c3cc(C(=O)N(C)C)n(Cc4cc(F)cc5c4OCOC5)c3C[C@H]2CN1C(=O)c1ccccc1`, the composite z-score in experiment [1] was 1.21 (inactive); in the experiment with XIP peptide (Xip251-270), 0.628. Also, the z-score was -1.54 in experiment [2], -2.73 (inactive) in experiment [3], -0.909 (inactive) in experiment [4] and -0.669 (inactive) in experiment [5].
On to `C=CCC(OC(C)=O)[C@@H]1[C@@H](N(Cc2ccc(-c3ccccc3)cc2)C(=O)Cc2ccc(F)cc2)c2cc(OCCCO)ccc2N1C(=O)Cc1ccc(OC)cc1` (stereo partly specified), for which the values for the composite z-score (in experiment [1]; with XIP peptide (Xip251-270)) were 0.0187 (inactive) and -0.308, respectively. In addition, the z-score in experiment [2] is -0.939; in experiment [3] it was -2.3 (inactive); in experiment [4] it was -0.245 (inactive); in experiment [5] it was -0.23 (inactive).
On to `O=C1OCCC=C[C@H]2OC34C=CCN(Cn5nnc6ccccc65)C(=O)[C@H]3N(CCCCCCO)C(=O)[C@@H]4C12` (stereo partly specified), for which the composite z-score in experiment [1] was 1.62 (inactive); in the experiment with XIP peptide (Xip251-270), -0.948. Besides, the z-score in experiment [2] was 0.006; in experiment [3] it was -3.78 (inactive); in experiment [4], -0.667 (inactive); in experiment [5] it was -0.21 (inactive).
Turning to `[N-]=[N+]=Nc1ccccc1[C@H]1OC(c2ccc(OCCCO)cc2)=N[C@@]1(Cc1ccccc1)C(=O)N1CCCCC1`, the composite z-score is 0.391 (inactive) in experiment [1] and 0.664 in the experiment on XIP peptide (Xip251-270). Moreover, the z-score in experiment [2] is -1.95; in experiment [3], -2.71 (inactive); in experiment [4], -0.549 (inactive); in experiment [5], -0.463 (inactive).
